# Several values for one entry are separate records, joined by “and”; a condition that tells them apart may be missing. Equal entries are not always repeated. Records with an inconclusive call do not appear. Values without a mark were called inactive. Activity calls are given as the source filed them. Calls come from the whole dose curve; as a rule, active = well fitted inhibition curve with a large enough effect; inconclusive = small, poorly fitted or top-dose-only effect; inactive = no such curve, though single readings can be large or run the other way.
# Assay: Primary qHTS for inhibitors of nuclear receptor binding SET domain protein 2 (NSD2) in an RCH-ACV wild type WT cells (2C) (AID 1645877); note: nearly all actives have a fitted effect of over 70% in size
# Conditions: RCH-ACV (leukaemia line) NSD2 WT (2C) viability, CellTiter-Glo, 72 h; series mostly up to 44.9 µM; activity change, negative = cell killing: at the top concentration
# % is set by controls: 0 for no effect and ±100 for the full control effect; potency is the fitted concentration of half-maximal effect.
SMILES,Potency,"activity change, negative = cell killing",outcome
CCN(CCO)CCCOc1ccc2c(Nc3cc(CC(=O)Nc4cccc(F)c4)[nH]n3)ncnc2c1,0.132 µM (active),–,–
CN(C)CC[C@H](CSc1ccccc1)Nc1ccc(S(=O)(=O)NC(=O)c2ccc(N3CCN(Cc4ccccc4-c4ccc(Cl)cc4)CC3)cc2)cc1[N+](=O)[O-],2.63 µM (active),–,–
OC1CCC(Nc2ncc3nc(Nc4c(F)cc(F)cc4F)n([C@@H]4CCOC4)c3n2)CC1 (some centres not stated),–,-19.6%,–
CCOC(=O)c1c(CSc2ccccc2)n(C)c2cc(Br)c(O)c(CN(C)C)c12,20.9 µM (active),–,–
O=C(O)CCC=CCC[C@@H]1[C@H](N2CCCCC2)[C@@H](O)C[C@@H]1OCc1ccc(-c2ccccc2)cc1,–,-17.1%,–
CN1CCN2c3ncccc3Cc3ccccc3C2C1 (configuration not stated),–,1.07%,–
C[C@]12CC[C@@H]3c4ccc(O)cc4CC[C@H]3[C@H]1[C@@H](O)[C@@H](O)[C@H]2O,–,-7.63%,–
CCC[C@H](Nc1nc(-c2ccc(NC(=O)NCC)c(OC)c2)ncc1C)c1cccnc1,0.0372 µM (active),–,–
CC1=C[C@@H]2[C@@H]([C@@H](O)C[C@@]3(C)[C@H]2C[C@@H](C)[C@]3(O)C(=O)CO)[C@@]2(C)Cc3cnn(-c4ccccc4)c3C=C12,0.0026 µM (active),–,–
N[C@@H](CC(=O)N1CCn2c(nnc2C(F)(F)F)C1)Cc1cc(F)c(F)cc1F,–,7.38%,–
CC(C)[C@H](O)C(=O)N[C@@H](C)C(=O)N[C@@H]1C(=O)N(C)CCc2ccccc21,–,1.02%,–
NCC1CCC(C(=O)O)CC1 (configuration not stated),–,5.08% [at 17.3 µM],–
CC(C)(F)C[C@H](N[C@@H](c1ccc(-c2ccc(S(C)(=O)=O)cc2)cc1)C(F)(F)F)C(=O)NC1(C#N)CC1,–,-2.15%,–
Cc1ccc(S(=O)(=O)OCC(=O)Nc2ccc(C(=O)O)c(O)c2)cc1,–,–,inactive
OC(c1cc(C(F)(F)F)nc2c(C(F)(F)F)cccc12)C1CCCCN1 (configuration not stated),13.2 µM (active),–,–
O=C(NC[C@H](O)CO)c1ccncc1Nc1ccc(I)cc1F,16.6 µM (active),–,–

SMILES,Potency,"activity change, negative = cell killing",outcome
NC(=O)c1ccc(N(C(N)=O)c2c(F)cccc2F)nc1-c1ccc(F)cc1F,–,-19.8%,–
CS(=O)(=O)c1ccc(C2=C(c3ccccc3)C(=O)OC2)cc1,–,1.66%,–
Cc1ccc(C(=O)N(CCCN)[C@@H](c2nc3cc(Cl)ccc3c(=O)n2Cc2ccccc2)C(C)C)cc1,0.0132 µM (active),–,–
Cc1ccc2c(c1)C(=O)[C@]1(O)CCN(c3ccccc3)C1=N2,23 µM (active),–,–
Cc1ccc2c(=O)c3cccc(CC(=O)O)c3oc2c1C,–,–,inactive
COc1nccc(-c2c(-c3ccc(F)cc3)ncn2C2CCNCC2)n1,18.6 µM (active),–,–
CN(C)CCN(C)C(=O)c1ccc(NC(=O)Nc2ccc(-c3nc(N4CCOCC4)c4ccn(CC(F)(F)F)c4n3)cc2)cc1,0.0186 µM (active),–,–
C=CC(=O)Nc1cccc(Sc2nc(Nc3ccc(N4CCN(C)CC4)cc3)ncc2Cl)c1,2.3 µM (active) and 2.63 µM (active),–,–
O=C(O)Cc1cccc(OCCCN(Cc2cccc(C(F)(F)F)c2Cl)CC(c2ccccc2)c2ccccc2)c1,–,–,inactive
CC(=O)NCCC(=O)N[C@@H](CCC(N)=O)C(=O)N[C@@H](CO)C(=O)N[C@@H](CCC(N)=O)C(=O)N[C@@H](CCC(N)=O)C(=O)N[C@H](C(=O)N[C@@H](Cc1ccccc1)C(=O)N[C@]1(C)CCCCCCC=CCCC[C@@](C)(C(=O)N[C@@H](CCC(N)=O)C(=O)N[C@@H](CC(N)=O)C(N)=O)NC(=O)[C@H](CC(C)C)NC(=O)[C@H](CC(C)C)NC(=O)[C@@H](CCCNC(=N)N)NC(=O)[C@H](Cc2c[nH]c3ccccc23)NC(=O)[C@H](CC(C)C)NC(=O)[C@H](CC(N)=O)NC1=O)[C@H](C)O,–,-9.36%,–
CCOc1ccccc1N=Nc1c(C)[nH]n(-c2nc(-c3ccccc3)cs2)c1=O,–,-0.228%,–
Cc1c(C(=O)Nc2ccc(N3C[C@@H](C)O[C@@H](C)C3)nc2)cccc1-c1ccc(OC(F)(F)F)cc1,–,1.54%,–
CC[C@H](C)n1cc(C)c2c(C(=O)NCc3c(C)cc(C)[nH]c3=O)cc(-c3ccc(N4CCNCC4)nc3)cc21,16.6 µM (active),–,–
CO[C@@H]1C(N(C)C(=O)c2ccccc2)C[C@H]2O[C@]1(C)n1c3ccccc3c3c4c(c5c6ccccc6n2c5c31)C(=O)NC4=O (some centres not stated),1.32 µM (active),–,–
CCC(C)SSc1ncc[nH]1 (configuration not stated),8.33 µM (active),–,–
NCc1c[nH]c(=S)n1[C@H]1CCc2c(F)cc(F)cc2C1,–,-14.7%,–
